Some of the results follow. The hit rate among all sequences tested is not known here.
Target: furin, P09958
Assay: furin cleavage Z-score vs untreated control; higher = more cleavage, active = 3.5 or more, inactive = 1 or less, 8 variable residues between constant flanks
Procedure, shortened: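 Purified furin cleaved 8-mer peptides that were fused to a cDNA oligonucleotide and held on magnetic beads by their N-terminus. Each 0.01 ml reaction used a 1:10 enzyme:substrate ratio in 50 mM HEPES pH 7.5 with CaCl2 and NaCl and ran 7.5, 15 or 30 min. Released DNA was adapter-tagged by PCR and sequenced, and read counts gave abundance. The cleavage Z-score came from log counts against furin-free reactions, lowess-adjusted and scaled by median absolute deviation.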

Sequence of furin, P09958 (P09958 whole entry): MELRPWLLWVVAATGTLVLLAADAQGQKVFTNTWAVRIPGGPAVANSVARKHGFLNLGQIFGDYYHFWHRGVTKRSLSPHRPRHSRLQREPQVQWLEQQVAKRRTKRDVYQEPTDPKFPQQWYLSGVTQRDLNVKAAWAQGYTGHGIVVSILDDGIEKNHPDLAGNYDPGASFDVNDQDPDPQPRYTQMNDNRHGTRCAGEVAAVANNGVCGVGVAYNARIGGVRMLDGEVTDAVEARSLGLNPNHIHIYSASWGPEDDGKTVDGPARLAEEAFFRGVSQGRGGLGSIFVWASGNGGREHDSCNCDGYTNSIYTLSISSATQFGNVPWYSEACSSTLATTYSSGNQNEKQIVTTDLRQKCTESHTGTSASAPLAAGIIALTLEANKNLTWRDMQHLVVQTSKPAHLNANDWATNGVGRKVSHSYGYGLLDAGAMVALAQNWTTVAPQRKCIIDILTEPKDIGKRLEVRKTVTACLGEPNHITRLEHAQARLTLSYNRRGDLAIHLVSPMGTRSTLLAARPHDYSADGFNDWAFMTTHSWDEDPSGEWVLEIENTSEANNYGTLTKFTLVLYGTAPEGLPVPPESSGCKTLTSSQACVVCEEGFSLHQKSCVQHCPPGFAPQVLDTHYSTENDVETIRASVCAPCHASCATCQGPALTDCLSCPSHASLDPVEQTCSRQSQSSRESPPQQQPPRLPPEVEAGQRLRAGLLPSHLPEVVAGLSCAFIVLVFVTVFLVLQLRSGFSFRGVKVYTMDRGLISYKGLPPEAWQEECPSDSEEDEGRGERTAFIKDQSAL

Sequence	furin cleavage Z-score (7.5 min)	furin cleavage Z-score (15 min)	furin cleavage Z-score (30 min)
CATTPCSRSWAGNASASA [HC1893]	0.791 (inactive)	0.627 (inactive)	-0.432 (inactive)
CAPLRDWAHNAGNASASA [HC638]	0.639 (inactive)	0.256 (inactive)	0.786 (inactive)
CASTPCSAHTAGNASASA [HC2578]	-0.678 (inactive)	-2.17 (inactive)	0.0661 (inactive)
CAFFCFAWYLAGNASASA [HC546]	-1.2 (inactive)	-0.615 (inactive)	-0.815 (inactive)
CARKIRIKGIAGNASASA [FS-2558]	0.0544 (inactive)	-0.85 (inactive)	-1.75 (inactive)
CARKVREAYLAGNASASA [FS-2427]	5.91 (active)	6.8 (active)	7.91 (active)
CARKMRLGDAAGNASASA [FS-1728]	0.749 (inactive)	0.395 (inactive)	-0.759 (inactive)
CARKIRKKRLAGNASASA [FS-84]	9.24 (active)	9.01 (active)	7.01 (active)
CARKMRPARLAGNASASA [FS-1260]	3.41	4.23 (active)	4.92 (active)
CARHSRKKRLAGNASASA [FS-1259]	8.52 (active)	11.2 (active)	9.02 (active)
CARHSRSQGAAGNASASA [FS-2948]	-0.651 (inactive)	0.879 (inactive)	-0.497 (inactive)
CARHSRQVLLAGNASASA [FS-2947]	0.717 (inactive)	2.58	2.14
CARKVRDKISAGNASASA [FS-1961]	-0.364 (inactive)	-1.5 (inactive)	1.37
CAELIEANLLAGNASASA [HC1273]	-1.11 (inactive)	-1.92 (inactive)	0.0877 (inactive)
CARYSRSSAAAGNASASA [FS-1811]	1.3	1.43	0.767 (inactive)
CARAARSLLQAGNASASA [FS-1679]	1.57	0.802 (inactive)	5.01 (active)
CARWGRFLLQAGNASASA [FS-3128]	0.358 (inactive)	1.41	0.253 (inactive)
CARVVRELLQAGNASASA [FS-1805]	5.28 (active)	8.9 (active)	7.51 (active)
CAWLAGLFYHAGNASASA [HC379]	-1.56 (inactive)	-0.299 (inactive)	-1.72 (inactive)
CAPLEVIKGGAGNASASA [HC851]	1.06	0.444 (inactive)	0.579 (inactive)
CACHCGAEITAGNASASA [HC1175]	-0.983 (inactive)	-1.4 (inactive)	-0.977 (inactive)
CAVFKRRRRSAGNASASA [FS-1101]	12.7 (active)	11.3 (active)	8.61 (active)

Sequence	furin cleavage Z-score (7.5 min)	furin cleavage Z-score (15 min)	furin cleavage Z-score (30 min)
CALAARGARLAGNASASA [FS-682]	-1.17 (inactive)	0.199 (inactive)	0.619 (inactive)
CALAARRRRSAGNASASA [FS-264]	10.9 (active)	11 (active)	8.11 (active)
CATALRRARSAGNASASA [FS-200]	1.48	0.619 (inactive)	0.983 (inactive)
CATAQRRRRSAGNASASA [FS-877]	8.41 (active)	7.47 (active)	6.08 (active)
CAPAARRRRSAGNASASA [FS-1146]	11.4 (active)	10.2 (active)	8.82 (active)
CAPAARFKKFAGNASASA [FS-367]	-0.438 (inactive)	-0.599 (inactive)	-0.45 (inactive)
CAELEVVTSTAGNASASA [HC2272]	-0.698 (inactive)	-0.669 (inactive)	-1.12 (inactive)
CAYEMEECSQAGNASASA [HC1789]	0.403 (inactive)	-0.566 (inactive)	1.37
CANLLPAILSAGNASASA [HC1101]	-0.111 (inactive)	0.993 (inactive)	-0.0781 (inactive)
CANWSPTTALAGNASASA [HC323]	-0.0824 (inactive)	-0.415 (inactive)	-0.513 (inactive)
CAAQLLRIPQAGNASASA [HC328]	-1 (inactive)	1.5	0.847 (inactive)
CAMEECSTHLAGNASASA [HC1738]	0.958 (inactive)	0.401 (inactive)	0.22 (inactive)
CAVTPCSGSWAGNASASA [HC1830]	-0.794 (inactive)	-0.739 (inactive)	-0.453 (inactive)
CAEKAVERRSAGNASASA [FS-1191]	0.591 (inactive)	2.02	0.505 (inactive)
CAKDSRFFRYAGNASASA [FS-808]	0.318 (inactive)	-0.509 (inactive)	1.08
CATAQRHRRYAGNASASA [FS-628]	8.01 (active)	10.1 (active)	9.56 (active)
CAAKAKRRRSAGNASASA [FS-744]	10.8 (active)	11.8 (active)	8.83 (active)
CAGNITRVESAGNASASA [HC1280]	-0.34 (inactive)	-0.548 (inactive)	1.72
CAYVSRLRRVAGNASASA [FS-1441]	4.8 (active)	5.42 (active)	4.8 (active)
CAPEARLRRVAGNASASA [FS-839]	0.0356 (inactive)	3.09	2.39
CARFARLRRVAGNASASA [FS-853]	4.92 (active)	7.36 (active)	5.85 (active)

Reference: the supplement of paper PMC3545927
